The text below walks through data of PubChem BioAssay (NCI).

Molecules are shown by their SMILES. The panel holds about 83,000 compounds, 20% with a hit somewhere; the sample as a whole holds those more often.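 48-hour exposure, single concentration, 96-well plates; percent growth endpoint where 0 means no net growth. Active: below 10.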 Values without a mark were called inactive. Calls of active or inactive are those of the source.

Test in all cases: NCI-60 one-dose screen, 48 h (100 = growth as untreated, 0 = no growth, -100 = all killed)
Holding throughout (settings): 10 µM unless noted

For experiment [1], the system named is NCI-H23 lung.
In experiment [2] the test system is NCI-H226 lung.
For experiment [3], the system named is NCI-H322M lung.
Experiment [4] concerns HOP-62 NSCLC.
In experiment [5] the test system is NCI-H460 lung.
For experiment [6], the system named is HOP-92 NSCLC.
Experiment [7] deals with NCI-H522 lung.
In experiment [8] the test system is A549/ATCC NSCLC.
Experiment [9] concerns 786-0 renal.
Experiment [10] relates to COLO 205 colon.
The subject of experiment [11] is DU-145 prostate.
Experiment [12] has as its system K-562 leukemia.
Experiment [13] concerns MALME-3M melanoma.
Experiment [14] has as its system MDA-MB-231 breast.
Experiment [15] concerns RXF 393 renal.
In experiment [16] the test system is SF-268 CNS.
The subject of experiment [17] is SF-295 CNS.
Experiment [18] deals with SF-539 CNS.
Experiment [19] deals with UACC-257 melanoma.
Experiment [20] deals with M14 melanoma.

On to `CCN(CC)CCOc1ccc(C(=C(c2ccccc2)C2CCCC2)c2ccc(OCCN(CC)CC)cc2)cc1`, for which the growth is 16.7% in experiment [1]; 12.8% in experiment [2]; 59.5% in experiment [3]; 50.2% in experiment [4]; 17.2% in [5]; -30.8% (active) in experiment [6]. Besides, the growth was 2.43% (active) in [7]; 37.4% in [8]; 62.6% in experiment [9]; -83.9% (active) in experiment [10]; 38.3% in [11]; 8.22% (active) in experiment [12]. For the same molecule, the growth in experiment [13] is -0.396% (active); in experiment [14] it was 24.7%; in experiment [15], -33.4% (active); in experiment [16] it was 25.5%; in [17], 60.6%; in experiment [18], 9.14% (active). The results for the growth in experiment [19] and in experiment [20] were 14.3% and 30.8%, respectively.

Take `CCN(CC)S(=O)(=O)c1ccc(-c2nc(C(Cl)Cl)nc3cc(-c4ccc(F)cc4)nn23)cc1`: the growth was 21.7% in [1]; 77.3% in [2]; 41.4% in experiment [3]; 10.3% in [4]; 10.2% in experiment [5]; -3.41% (active) in experiment [6]. Moreover, the growth in [7] was 79.3%; in experiment [8] it was 17.8%; in experiment [9], 76.5%; in experiment [10], 8.9% (active); in experiment [11], 16%; in experiment [12], 34.6%. Further, the growth in [13] was 57.6%; in experiment [14] it was 1.34% (active); in experiment [15], -30.2% (active); in experiment [16], 48.5%; in experiment [17] it was 32.6%; in experiment [18] it was 18.4%. Also, the figures for the growth in experiment [19] and in experiment [20] were 67.7% and 47.1%, respectively.

On to `Cn1cc(-c2nc(N)nnc2-c2c[nH]c3ccc(Br)cc23)c2cc(F)ccc21`, for which the growth in [1] was 93.3%; in experiment [2], 96.6%; in [3] it was 86.1%; in [4] it was 103%; in [5], 97.7%; in experiment [6], 98.7%. Further, the growth was 89.1% in experiment [7]; 103% in experiment [8]; 98.3% in experiment [9]; 103% in [10]; 96.4% in [11]; 56.4% in experiment [12]. The growth is 94.2% in experiment [13]; 90.2% in experiment [14]; 93.6% in experiment [15]; 86.9% in experiment [16]; 106% in [17]; 95.1% in [18]. Also, the growth in experiment [19] was 109%; in [20], 102%.

Consider `C#Cc1cc(OC)c(C(=O)Nc2ccc(F)cc2C(=O)Nc2cccc(S(=O)(=O)C(F)(F)F)c2)cn1`, for which the growth is -49.4% (active) in experiment [1]; 13.1% in experiment [2]; 88.9% in experiment [3]; 16.3% in experiment [4]; 26.6% in experiment [5]; -65.7% (active) in [6]. Also, the growth in experiment [7] was -69.3% (active); in [8], -7.6% (active); in experiment [9], -78.7% (active); in experiment [10], 52.2%; in experiment [11], 46.8%; in experiment [12], 5.65% (active). Besides, the growth in [13] was -33.4% (active); in experiment [14], -24.4% (active); in experiment [15], -1.43% (active); in experiment [16], -38.1% (active); in experiment [17], -83.2% (active); in experiment [18] it was -87.1% (active). Further, the growth was 55.7% in experiment [19] and 16.7% in experiment [20].

On to `N#C/C(=N\Nc1ccc(F)cc1)C(=O)Nc1cc(-c2ccccc2)nn1-c1ccccc1`, for which the growth in [1] is 0.456% (active); in experiment [2] it was 2.16% (active); in experiment [3], 0.72% (active); in experiment [4], 18.2%; in experiment [5], 4.31% (active); in experiment [6] it was -21.3% (active). The growth in experiment [7] is 6.57% (active); in experiment [8], 11%; in [9] it was 21.3%; in experiment [10] it was -7.35% (active); in experiment [11], 22.9%; in experiment [12] it was 12.8%. The growth is -17% (active) in experiment [13]; -6.26% (active) in [14]; -2.63% (active) in experiment [15]; 14.5% in experiment [16]; 2.07% (active) in experiment [17]; 8.69% (active) in experiment [18]. Also, the growth in experiment [19] was -13.5% (active); in experiment [20], 18.3%.

`COc1ccccc1N1CCN(C2=C(Cl)C(=O)c3ncccc3C2=O)CC1`: the growth in [1] is 56.3%; in experiment [2], 91%; in experiment [3] it was 92.4%; in [4], 93.4%; in [5] it was 75%; in [6] it was 135%. The growth is 9.14% (active) in experiment [7]; 112% in [8]; 107% in experiment [9]; 106% in experiment [10]; 48% in experiment [11]; 9.05% (active) in [12]. In addition, the growth in experiment [13] is 58.8%; in [14] it was 86.4%; in experiment [15], 71%; in [16], 87.6%; in experiment [17] it was 107%; in experiment [18], 95%. In addition, the growth is 95% in experiment [19] and 88.1% in experiment [20].

Take `COC(=O)c1ccc(NC2=C(Cl)C(=O)C(C)=C(C)C2=O)cc1`: the growth in [1] was 68.5%; in [2], 72.9%; in experiment [3], 99.6%; in experiment [4], 66.2%; in experiment [5], 79.3%; in [6], 64.9%. The growth was 53.1% in [7]; 81.5% in experiment [8]; 84.9% in experiment [9]; 104% in experiment [10]; 85.3% in experiment [11]; 4.61% (active) in [12]. Moreover, the growth is 85% in experiment [13]; 68.9% in [14]; 65.8% in [15]; 87.3% in experiment [16]; 36.6% in experiment [17]; 65.9% in experiment [18]. Besides, the growth in experiment [19] is 79.5%; in experiment [20], 45.8%.

With `COc1cc(C(=O)c2cc(C(C)=O)c3cccc(C)n23)cc(OC)c1OC`, the growth in experiment [1] was 59.7%; in experiment [2] it was 51.6%; in experiment [3], 69.2%; in experiment [4], 36.7%; in [5] it was 16.1%; in experiment [6] it was 33.5%. Moreover, the growth was 19.3% in [7]; 50.2% in experiment [8]; 47.1% in experiment [9]; 11% in [10]; 68.3% in experiment [11]; 15.6% in experiment [12]. The growth was 46.2% in experiment [13]; 37.4% in experiment [14]; 46.6% in experiment [15]; 54% in [16]; 17.9% in experiment [17]; 46.8% in experiment [18]. For the same molecule, the figures for the growth in [19] and in experiment [20] were 56% and 5.73% (active), respectively.

As to `C#C[C@]1(O)CC[C@H]2[C@@H]3CC=C4c5sc(Nc6ncccc6C)nc5CC[C@]4(C)[C@H]3CC[C@@]21C`, the growth in experiment [1] was 9.38% (active); in experiment [2], 23.4%; in experiment [3] it was 32.8%; in experiment [4], 11.9%; in experiment [5], 0.476% (active); in experiment [6] it was 20.5%. Moreover, the growth in [7] is 25.9%; in experiment [8], 21.8%; in experiment [9] it was -56.2% (active); in experiment [10], 34.8%; in experiment [11], 36.8%; in [12] it was -9.62% (active). In addition, the growth in [13] was -19% (active); in experiment [14], 12.8%; in [15] it was -75.3% (active); in experiment [16] it was 7.66% (active); in experiment [17], -70% (active); in experiment [18], -56.4% (active). Besides, the growth is -35.8% (active) in experiment [19] and -55.9% (active) in experiment [20].

For the molecule `NC1CC2(CCN(c3cnc(C(=O)Nc4cc(F)cc5cccnc45)cn3)CC2)C1`, the growth was 88.6% in experiment [1]; 93.2% in experiment [2]; 87.4% in [3]; 96% in [4]; 83.8% in experiment [5]; 79.7% in experiment [6]. The growth was 93.3% in [7]; 63.2% in experiment [8]; 71.8% in [9]; 49.9% in [10]; 81.3% in experiment [11]; -13.3% (active) in [12]. Besides, the growth was 96.2% in [13]; 80.1% in experiment [14]; 73.5% in experiment [15]; 83.1% in experiment [16]; 58% in experiment [17]; 75.7% in [18]. Besides, the growth in experiment [19] is 103%; in experiment [20], 78.9%.

On to `COc1ccc(NC(=O)CCCCCCNC(=O)C(O)(O)C(F)(F)F)cc1`, for which the growth in [1] is 53.2%; in experiment [2], 84.1%; in experiment [3] it was 66.1%; in [4] it was 28.3%; in [5] it was 40.2%; in [6] it was 28.5%. The growth is 0.885% (active) in [7]; 46.3% in [8]; 52.9% in [9]; 9.56% (active) in experiment [10]; 28.7% in [11]; 21.7% in experiment [12]. Besides, the growth in [13] was 18.8%; in experiment [14], 59.5%; in experiment [15] it was 0.972% (active); in experiment [16] it was 56.5%; in experiment [17] it was 24.3%; in experiment [18] it was 48.7%. Moreover, the growth was 48.7% in experiment [19] and 49.6% in [20].

`Brc1ccc2[nH]cc(-c3nn4cc(-c5nccs5)nc4s3)c2c1`: the growth is 31.2% in experiment [1]; 50.5% in experiment [2]; 51.5% in experiment [3]; 12.8% in experiment [4]; -45.3% (active) in [5]; -28.1% (active) in experiment [6]. Besides, the growth in experiment [7] was 67.6%; in [8], 4.76% (active); in experiment [9], -74.5% (active); in experiment [10] it was 11%; in experiment [11], 20.8%; in [12], 13.1%. The growth in [13] was -7.45% (active); in experiment [14], -13.5% (active); in experiment [15] it was -46.4% (active); in [16] it was 31.7%; in experiment [17] it was 37.1%; in experiment [18] it was 29.7%. The results for the growth in experiment [19] and in experiment [20] were 56.8% and 13.3%, respectively.

On to `O=C(Nc1ccc(Cl)c(C(F)(F)F)c1)Nc1ccc2oc(=O)ccc2c1`, for which the growth is 4.85% (active) in [1]; 26.6% in [2]; 60.5% in [3]; 73.4% in [4]; 18.1% in experiment [5]; -1.84% (active) in experiment [6]. The growth is 20.3% in experiment [7]; 39.8% in experiment [8]; 70.3% in experiment [9]; 40.5% in experiment [11]; 19.1% in [12]; 42.6% in experiment [13]. In addition, the growth was 69.3% in [14]; 89.2% in experiment [15]; 65% in experiment [16]; 5.31% (active) in experiment [17]; 63.3% in [18]; 64.4% in [19]. Besides, the growth in experiment [20] is 49.6%.
